The whole screen tested about 310,000 compounds, of which about 3,900 (1.3%) were called active.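 The calls were made as follows: active = compounds whose thallium flux B-score, printed positive for inhibition, exceeds three library SD while starting fluorescence stays within three; inactive = the rest.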 Many of the other results were omitted from the sample, so actives are more common in it than they were.

Sequence of Potassium voltage-gated channel subfamily KQT member 1 (Homo sapiens) (P51787 whole entry, looked up): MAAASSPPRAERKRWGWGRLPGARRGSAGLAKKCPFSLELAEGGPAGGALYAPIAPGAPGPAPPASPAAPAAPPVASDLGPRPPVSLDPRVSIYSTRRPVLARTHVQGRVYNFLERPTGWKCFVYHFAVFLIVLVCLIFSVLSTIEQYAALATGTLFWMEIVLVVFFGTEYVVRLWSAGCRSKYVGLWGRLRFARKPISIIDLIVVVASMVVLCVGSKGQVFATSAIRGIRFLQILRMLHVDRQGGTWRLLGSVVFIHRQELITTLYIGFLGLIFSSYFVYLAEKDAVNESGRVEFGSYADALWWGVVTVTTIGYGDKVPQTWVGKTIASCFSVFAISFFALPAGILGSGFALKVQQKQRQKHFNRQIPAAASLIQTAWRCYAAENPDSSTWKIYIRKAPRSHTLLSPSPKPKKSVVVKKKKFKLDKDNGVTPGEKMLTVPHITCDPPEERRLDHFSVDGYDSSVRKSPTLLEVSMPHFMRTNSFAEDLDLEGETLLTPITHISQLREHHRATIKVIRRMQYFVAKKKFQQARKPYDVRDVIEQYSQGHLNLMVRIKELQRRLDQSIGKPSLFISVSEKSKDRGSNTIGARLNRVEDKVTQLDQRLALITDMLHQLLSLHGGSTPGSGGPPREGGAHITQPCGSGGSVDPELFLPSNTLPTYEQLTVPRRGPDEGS

The test addresses Potassium voltage-gated channel subfamily KQT member 1 (Homo sapiens) (UniProt P51787). The experiment in a line: KCNQ1 potassium current blockers – cell-based, thallium flux, high-throughput, primary screen (AID 2642).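 Also: channel opened by potassium depolarization with thallium stimulus after 20 min compound exposure.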 The following applies: CHO-K1 KCNQ1, FluxOR thallium flux fluorescence, at 10 µM; stronger effect = higher value.
For the compound `CCc1ccccc1NC(=O)/C(=C/c1ccccc1)c1ccccc1`, the B-score entry was “inactive”.
To `CC(=O)Nc1ccc(NC(=O)C(C)OC(=O)C2CC(=O)N(CCc3ccccc3)C2)cc1` (stereo not given) belongs “inactive”; to `Cc1nc(C(=O)Nc2ccc(Cl)cc2)sc1C1(C)CC(c2ccccc2)=NO1` (stereo not given), 6 (active); to `C=CCn1c(Cn2nnc3ccccc32)nnc1SCC(=O)N/N=C/c1cc(Br)cc(OC)c1O`, “inactive”.
Regarding `COc1ccc(CNC(=O)c2c[nH]c3c(OC)cc(OC)cc3c2=O)cc1`, the B-score entry was “inactive”.
To `O=C(/C=C/c1ccc(F)cc1)Nc1cccc(S(=O)(=O)Nc2cccc(C(F)(F)F)c2)c1` belongs “inactive”; to `CCOC(=O)c1c(NC(=O)C(C)Sc2c[nH]c3ccccc23)sc2c1CCC2` (stereo not given), 12 (active); to `O=C1NC(=O)C(c2ccc(Cl)cc2)N1` (stereo not given), “inactive”.
On to `CSCCC(NC(=O)COc1ccccc1)C(=O)OCCOc1ccc(Br)cc1` (stereo not given), for which the B-score result was “inactive”.
To `COc1cccc(NC(C)=[N+](C)CCNS(=O)(=O)c2ccc(Cl)cc2)c1` belongs 6 (active); to `O=C(COC(=O)c1cccs1)NCc1cccs1`, “inactive”.
To `Cc1c(OC(C)C(=O)NCC2CCC(C(=O)O)CC2)ccc2c1oc(=O)c1ccccc12` (stereo not given) belongs “inactive”; to `CN(C)C(=O)c1ccc(NC(=O)c2ccccc2-c2ccccc2)cc1`, “inactive”.
Take `COCCSc1nnc(NC(=O)c2cc(OC)c(OC)cc2[N+](=O)[O-])s1`: the B-score entry is “inactive”.
To `CC(c1nnc(SCC(=O)Nc2sccc2C#N)n1-c1ccc(Cl)cc1)N(C)C` (stereo not given) belongs “inactive”; to `NC(=O)[C@H]1CC2(CC(c3cccc(NC(=O)[C@H]4CCC(=O)N4)c3)=NO2)CN1C(=O)c1ccccc1C(=O)c1ccccc1` (stereo not given in full), “inactive”; to `Cc1cc(C(=O)NC2CCCc3c2cnn3-c2cccc(C)c2C)c(C)o1` (stereo not given), “inactive”.
To `Cc1oc2c(F)c(F)c(F)c(F)c2c1S(=O)(=O)Nc1cccc(C(F)(F)F)c1` belongs 12 (active); to `Cc1cc(Cl)ccc1NC(=S)NCCCN1CCCC1=O`, “inactive”; to `CCOc1ccc(C(CCc2ccccc2)NC(=O)c2ccc(OC)c(OC)c2)cc1OCC` (stereo not given), “inactive”.
With `c1ccc2c(C[n+]3csc4ccccc43)cccc2c1`, the B-score result was “inactive”.
`Cc1ccc(N2CCN(S(=O)(=O)c3ccc(F)cc3)CC2)c(C)c1`: the B-score was 7 (active).
To `COc1cccc2c1OCC(C(=O)NCc1ccc(Cl)cc1Cl)=C2` belongs “inactive”; to `COc1ccc(NC(=O)c2cnc(NS(=O)(=O)c3ccccc3)nc2)cc1`, “inactive”; to `COc1ccccc1N1CCN(c2ccc([N+](=O)[O-])nc2)CC1`, “inactive”.
To `Oc1ccccc1N1CCN(c2ncnc3sc(-c4ccccc4)cc23)CC1` belongs “inactive”; to `COc1ccc(S(=O)(=O)/N=C2\C=C(NS(=O)(=O)c3ccccc3)C(=O)c3ccccc32)cc1`, 6 (active).
To `c1ccc(-c2nnc(N3CCOCC3)c3ccccc23)cc1` belongs “inactive”; to `O=C(N/N=C/c1c[nH]c2ccccc12)c1ccccc1O`, “inactive”.
As to `O=S(=O)(Nc1ccccc1Br)c1cccs1`, the B-score entry is “inactive”.
To `CCOC(=O)N1CCN(c2c(NCCCN3CCCC(C)C3)c(=O)c2=O)CC1` (stereo not given) belongs “inactive”; to `COC(=O)c1ccc(NC(=O)Nc2ccc(C)cc2)cc1`, 7 (active); to `COc1ccc(-c2csc3ncnc(Oc4ccc5c(C)cc(=O)oc5c4)c23)cc1`, “inactive”.
To `CC(/C=C/c1ccco1)=N/NC(=O)C1COc2ccccc2O1` (stereo not given) belongs “inactive”; to `O=C(O)c1ccccc1-c1ccccc1C(=O)Nc1ccccc1Br`, “inactive”; to `CCNC(=S)N(CCN(CC)CC)Cc1cc2cc3c(cc2[nH]c1=O)OCO3`, “inactive”.
To `Cc1cc(C)cc(NC(=S)NCc2ccc(F)cc2)c1` belongs “inactive”; to `CCCCCCCCn1c2c(c(=N)c3c1CCC3)CCCC2`, 10 (active).
With `O=C(NC(Nc1nc2ccc([N+](=O)[O-])cc2s1)(C(F)(F)F)C(F)(F)F)c1ccccc1`, the B-score was 8 (active).
With `CC(=O)NCCC(=O)Nc1nc(-c2ccc3c(c2)OCCO3)cs1`, the B-score result was “inactive”.
Regarding `Cc1cccc(N2CCN(C(=O)c3cnn4c(C(F)F)cc(-c5ccccc5)nc34)CC2)c1C`, the B-score is 7 (active).
For the compound `CCOC(=O)CC1COCCN1C(=O)c1cc(COc2ccc(F)c(F)c2)on1` (stereo not given), the B-score result was “inactive”.
To `C/C(N)=C(/C#N)C(=O)COC(=O)C1CCN(C(=O)c2ccc(Cl)cc2)CC1` belongs “inactive”; to `O=C(NCc1ccccc1Cl)C1CCN(S(=O)(=O)c2cccc3nonc23)CC1`, “inactive”; to `O=C1c2cccc3c([N+](=O)[O-])ccc(c23)C(=O)N1CC1CCCO1` (stereo not given), 6 (active).
To `COc1ccc2c(c1)CCc1cn3ncc(C#N)c3nc1-2` belongs “inactive”; to `COc1cccc(OCCCN2CCCCCC2)c1`, “inactive”; to `O=C(c1c(F)cccc1F)N1CCN(c2ncc(Br)cn2)CC1`, “inactive”.
To `CN1C(=O)c2cccc3c(N)ccc(c23)C1=O` belongs “inactive”.
As to `CNC(=O)C1CC(=O)N(Cc2ccc3c(c2)OCO3)C(=Nc2ccc(F)cc2)S1` (stereo not given), the B-score result was “inactive”.
To `c1ccc(C2=Nc3cccc4cccc(c34)N2)cc1` belongs “inactive”; to `NC(=O)C1CCN(C(=O)c2ccc3c(=O)n(Cc4cccc(Br)c4)c(=S)[nH]c3c2)CC1`, “inactive”; to `O=C(CCC1CCCCC1)Nc1cc(C(F)(F)F)ccc1N1CCOCC1`, “inactive”.
To `COc1ccc(NC(=O)CSc2nncc(=O)n2N)cc1OC` belongs “inactive”; to `Cc1ccc(S(=O)(=O)Nc2ccc3ncccc3c2)cc1`, 6 (active).
To `CN(c1cccc(NC(=O)Nc2ccc(Cl)cc2)c1)S(C)(=O)=O` belongs 10 (active).
With `CCC(C)C(NC(=O)C1CCC(=O)N1C(=O)OCc1ccccc1)C(=O)NC(C(=O)N1CCCC1C(N)=O)C(C)CC` (stereo not given), the B-score entry was “inactive”.
With `CCC(=C/c1sc2ccc3ccccc3c2[n+]1C)/C=C1\Sc2ccc3ccccc3c2N1C`, the B-score is 19 (active).
To `Cc1cc(=O)n2nc(N3CCCC(C(=O)NCc4ccc(Cl)cc4)C3)sc2n1` (stereo not given) belongs “inactive”.
Turning to `O=C(CCl)Nc1ccc(Sc2ccc(NC(=O)CCl)cc2)cc1`, the B-score entry was “inactive”.
To `CC1(C)CC(N2CCN(C(c3ccccc3)c3ccccc3)CC2)=CC(=[N+]2CCCCC2)C1` belongs 9 (active); to `CCn1cc(CNC(=O)c2cc([N+](=O)[O-])c(C)c([N+](=O)[O-])c2)cn1`, “inactive”.
In the case of `O=C1NC(=Nc2ccc(Cl)cc2)SC1Cc1cccc(Cl)c1Cl` (stereo not given), the B-score entry is “inactive”.
Consider `CC(=O)c1ccc(NC(=O)C2CCCN2S(=O)(=O)c2cccs2)cc1` (stereo not given), for which the B-score entry is “inactive”.
For the compound `Cc1cccc(-c2nc3ccc(C(=O)NCCN4CCN(C)CC4)cc3nc2-c2cccc(C)c2)c1`, the B-score is 7 (active).
As for `CC(=O)N1c2ccc(S(=O)(=O)N3CCCC(C(=O)Nc4cccc(Cl)c4)C3)cc2CC1C` (stereo not given), the B-score result is “inactive”.
For the compound `Nc1nnnn1/N=C/c1cc([N+](=O)[O-])ccc1O`, the B-score entry is “inactive”.
To `COc1ccc(Nc2ncnc3sc(-c4ccccc4)cc23)c(OC)c1` belongs 7 (active).
On to `O=c1ccc2cc(S(=O)(=O)Nc3ccccc3F)ccc2o1`, for which the B-score result is “inactive”.
To `COc1ccccc1NC(=O)C[n+]1ccccc1` belongs “inactive”.
To `S=C(Nc1cccnc1)Nc1ccccn1` belongs “inactive”; to `O=C(NCc1ccncc1)NC12CC3CC(CC(C3)C1)C2`, “inactive”; to `Clc1cccc(-c2nc(NCC3CCCO3)c3ccccc3n2)c1` (stereo not given), 6 (active).
As to `Cc1ccc(NC(=S)NC(NC(=O)Cc2cccc3ccccc23)C(Cl)(Cl)Cl)cc1` (stereo not given), the B-score result was “inactive”.
To `CCc1nnc(NC(=O)CCCSc2nc3ccccc3[nH]2)s1` belongs “inactive”; to `Cc1cc(C)cc(NC(=O)CCN2C(=O)c3ccccc3C2=O)c1`, “inactive”.
To `CCOC(=O)C1CCN(c2ncnc3c2c(-c2ccccc2)cn3-c2ccc(C)cc2)CC1` belongs “inactive”; to `O=C(CNCCC1=CCCCC1)Nc1ccccc1N1CCCCCC1`, 12 (active).
For the compound `COCCN1C(=O)C(=O)/C(=C(/O)c2ccc(S(=O)(=O)N3CCOCC3)cc2)C1c1ccc(O)c(OC)c1` (stereo not given), the B-score result was “inactive”.
To `CC(=O)N1CCC(C(=O)Nc2nc(-c3ccccc3)ns2)CC1` belongs “inactive”.
To `CSc1nsc(NC(=O)Nc2ccccc2)n1` belongs “inactive”; to `COC(=O)CNC(=O)c1cc(-c2ccncc2)nc2ccccc12`, “inactive”; to `CCN(C(=O)COc1ccc(C(=O)c2ccccc2)cc1)c1ccccc1`, “inactive”.
To `CCn1c(C)c(C)c2cc(C(=O)N3CCN(c4cccc(C)c4C)CC3)ccc21` belongs 10 (active); to `COc1ccc(NC(=O)CNC(=O)Cn2ccc3ccccc3c2=O)c(OC)c1`, “inactive”; to `C=CCOC(=O)C1=C(C)OC(N)=C(C#N)C1c1ccc(F)cc1` (stereo not given), “inactive”.
On to `O=C1N(c2ccccc2)C(=Nc2ccccc2)SC12CC2`, for which the B-score result is “inactive”.
To `Cc1cc(OCc2cc(C(=O)NCc3cc(C(C)C)no3)no2)cc(C)c1Cl` belongs “inactive”; to `CCOc1cc(NC(=S)NCCCN(C)C)c(OCC)cc1NC(=O)C1CC1`, “inactive”.
To `Cc1cccc(Nc2ccccc2C(=O)NCc2ccco2)c1C` belongs 9 (active).
To `Cc1cccc(NC(=O)CSCC(=O)Nc2nnc(C3CC3)s2)c1` belongs “inactive”; to `Cc1nc(NC(=O)C2CCCCC2)sc1C`, “inactive”.
Regarding `COc1ccc(CNC(=O)/C(C#N)=C/c2cccc(OC)c2OC)cc1`, the B-score entry was “inactive”.
To `CCCCCCOc1ccc(OC(=O)c2cccnc2)cc1` belongs “inactive”; to `CCOC(=O)CCc1c(C)c(C#N)c2[nH]c3ccccc3n2c1=O`, “inactive”; to `Cc1ccc(C)c(N2CCN(C(=O)CCCn3c(=O)c4cccn4c4cccnc43)CC2)c1`, “inactive”.
To `CCOC(=O)c1cc2sccc2n1Cc1ccc(C#N)cc1` belongs “inactive”.
For the compound `CCCC(C)C(=O)Nc1ccc(NC(C)=O)cc1` (stereo not given), the B-score entry is “inactive”.
For `CCOc1ccc2nc(NC(=O)c3cc([N+](=O)[O-])ccc3N3CCOCC3)sc2c1`, the B-score entry is “inactive”.
With `Cc1nc(N2CCOCC2)c2c(C)c(C(=O)Nc3ccc(C(F)(F)F)cc3)sc2n1`, the B-score result is “inactive”.
To `CCN(CC)S(=O)(=O)c1ccc(OC(C)C)c(N)c1` belongs “inactive”; to `COc1ccc(C(=O)C2CCCN(Cc3cccn3-c3ccccn3)C2)c(C)c1` (stereo not given), 9 (active).
With `COCCN1Cc2cccc(C(=O)Nc3ccccc3OC)c2C1=O`, the B-score entry was “inactive”.
To `CC(C)C(=O)Nc1ccc2c(c1)oc1ccccc12` belongs “inactive”; to `Cc1cccc(N2CCN(C(c3ccc(N(C)C)cc3)c3nnnn3C(C)(C)C)CC2)c1C` (stereo not given), “inactive”.

For the origin of these results see PubChem BioAssay AID2642 (Johns Hopkins Ion Channel Center, 2010).
